According to PubChem BioAssay (Tox21):
Values joined by “and” are separate entries in the source; they are usually repeats but may differ in a detail not shown here. Equal values may be shown once. Inconclusive results are not listed. The source holds several records for some structures; these can differ, active in one and inactive in another. Active and inactive are the calls of the source. Unless noted, calls follow the shape of the dose curve; as a rule, active = well fitted curve in the direction sought with a large enough effect in the repeat runs; inconclusive = weak or mixed curves; inactive = no such curve, though single readings can be large; an effect the other way counts as inactive or inconclusive.

Assays:
[1] = qHTS assay to identify small molecule agonists of the hypoxia (HIF-1) signaling pathway - cell viability counter screen (AID 1224844; calls by dose curve; also: nearly all actives have a fitted effect of over 50% in size; also: potency is read from the fitted curve at half-maximal effect)
How it was run: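 Cytotoxicity measured by CellTiter-Glo ATP luminescence in the wells also read for beta-lactamase signal. Cells were HRE-bla ME-180 (2,000/well, 0.5% dialyzed FBS), exposed to compounds for 17 h at 37C.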

[2] = qHTS assay to identify small molecule agonists of H2AX (AID 1224845; active = well fitted activation curve with a large enough effect in the signal ratio in the repeat runs, not every such curve was filed as active; the % refers to the signal ratio)
How it was run: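 Phospho-H2AX Ser139 measured by HTRF (ex 320 nm; em 665 and 620 nm) after 24 hr antibody incubation. Compounds, 15 concentrations, 0.76% DMSO, were applied to CHO-K1 cells for 3hr at 37C before lysis.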

[3] = qHTS assay to identify small molecule agonists of the hypoxia (HIF-1) signaling pathway (AID 1224846; active = well fitted activation curve with a large enough effect in the signal ratio in the repeat runs, not every such curve was filed as active; the % refers to the signal ratio)
How it was run: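 Compounds added to ME-180 cells carrying hypoxia-response-element beta-lactamase reporter (0.5% dialyzed FBS, 5 h preplating), 17 h at 37C; agonist activity detected by CCF4-AM B/G FRET read-out.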

[4] = qHTS assay to identify small molecule agonists of H2AX - cell viability counter screen (AID 1224847; calls by dose curve; also: top concentration of the series differs between compounds; nearly all actives have a fitted effect of over 30% in size)
How it was run: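 Read-out: CellTiter-Glo luminescence, 30 min RT. Cells: wild-type CHO-K1, 1000/well, 10% FBS, plated overnight at 37C. Treatment: 15 concentrations, 3 hr, 37C, 0.76% DMSO.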

[5] = qHTS assay to identify small molecule antagonists of the estrogen related receptor (ERR) signaling pathway from Tox21 library (AID 1224848); also: nearly all actives have a fitted effect of over 50% in size; also: potency is read from the fitted curve at half-maximal effect
How it was run: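 ERR cell line, 2,000 cells/well. 6 h settle, then compound (DMSO) added; 18 h at 37 C; ONE-Glo luminescence after 30 min RT.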

[6] = qHTS RealTime-Glo MT Cell Viability Assay in HepG2 cells - 24 hour (AID 1224867); also: nearly all actives have a fitted effect of over 50% in size
How it was run: (§1)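 Cell number in HepG2 cultures estimated from NanoLuc luminescence generated by metabolic reduction of a prosubstrate by living cells. The homogeneous, nonlytic format allowed repeated reads at 0, 8, 16, 24, 32 and 40 h of compound exposure.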

[7] = qHTS RealTime-Glo MT Cell Viability Assay in HEK293 cells - 32 hour (AID 1224868); also: nearly all actives have a fitted effect of over 50% in size; also: potency is read from the fitted curve at half-maximal effect
How it was run: (§2)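 Homogeneous bioluminescent viability format in HEK293 cells (600 cells/well). Following 5 h at 37 C/5% CO2, 23 nL compound was pintooled; the signal was measured repeatedly during 40 h incubation.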

[8] = A CellTox Green Cytotoxicity Assay to monitor cytotoxicity in HEK293 cells - 0 hour (AID 1224869); also: nearly all actives have a fitted effect of over 50% in size; also: potency is read from the fitted curve at half-maximal effect
How it was run: (§3)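 Fluorescence from a DNA-binding dye excluded by viable cells was measured repeatedly in the same HEK293 wells (600 cells/well) during continuous compound exposure at 37 C. Each assay gives one read point: 0, 8, 16, 24, 32 or 40 h.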

[9] = qHTS RealTime-Glo MT Cell Viability Assay in HepG2 cells - 40 hour (AID 1224870); also: nearly all actives have a fitted effect of over 50% in size
How it was run: (§4)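 Real-time viability: cells seeded at 600 per well together with NanoLuc and cell-permeant prosubstrate, compounds added after 5 h incubation. Luminescence tracked at 0, 8, 16, 24, 32 and 40 h of exposure.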

[10] = A CellTox Green Cytotoxicity Assay to monitor cytotoxicity in HEK293 cells - 40 hour (AID 1224871); also: nearly all actives have a fitted effect of over 45% in size; also: potency is read from the fitted curve at half-maximal effect
How it was run: as §3

[11] = qHTS RealTime-Glo MT Cell Viability Assay in HEK293 cells - 16 hour (AID 1224872)
How it was run: as §2

[12] = qHTS RealTime-Glo MT Cell Viability Assay in HepG2 cells - 8 hour (AID 1224873); also: nearly all actives have a fitted effect of over 55% in size
How it was run: as §4

[13] = qHTS RealTime-Glo MT Cell Viability Assay in HEK293 cells - 40 hour (AID 1224874); conditions: RealTime-Glo luminescence; max response: stronger effect = lower value; also: nearly all actives have a fitted effect of over 50% in size; also: potency is read from the fitted curve at half-maximal effect
How it was run: (§5)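 Luminescence, which tracks viable cell number through reduction of the prosubstrate to a NanoLuc substrate, was read over continuous 37 C culture. Cells (600/well) were premixed with reagent and rested 5 h before 23 nL of compound in DMSO was pinned.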

[14] = A CellTox Green Cytotoxicity Assay to monitor cytotoxicity in HEK293 cells - 24 hour (AID 1224875); also: nearly all actives have a fitted effect of over 45% in size
How it was run: as §3

[15] = A CellTox Green Cytotoxicity Assay to monitor cytotoxicity in HepG2 cells - 16 hour (AID 1224876); also: nearly all actives have a fitted effect of over 45% in size; also: potency is read from the fitted curve at half-maximal effect
How it was run: (§6)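 Real-time cytotoxicity: fluorescence of a cell-impermeant cyanine dye binding DNA of dead HepG2 cells, measured repeatedly (0–40 h) during compound exposure at 37 C. Cells seeded 600/well with reagent, dosed after 5 h.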

[16] = qHTS RealTime-Glo MT Cell Viability Assay in HepG2 cells - 32 hour (AID 1224877); also: nearly all actives have a fitted effect of over 55% in size
How it was run: as §1

[17] = A CellTox Green Cytotoxicity Assay to monitor cytotoxicity in HepG2 cells - 24 hour (AID 1224878); also: nearly all actives have a fitted effect of over 45% in size; also: potency is read from the fitted curve at half-maximal effect
How it was run: as §6

[18] = A CellTox Green Cytotoxicity Assay to monitor cytotoxicity in HepG2 cells - 40 hour (AID 1224879); also: nearly all actives have a fitted effect of over 40% in size; also: potency is read from the fitted curve at half-maximal effect
How it was run: as §6

[19] = qHTS RealTime-Glo MT Cell Viability Assay in HEK293 cells - 0 hour (AID 1224880)
How it was run: as §5

[20] = qHTS assay to identify small molecule agonists of the estrogen related receptor (ERR) signaling pathway from Tox21 library (AID 1224849; calls by dose curve; also: nearly all actives have a fitted effect of over 15% in size); conditions: ERR reporter cell line, ONE-Glo luciferase, 18 h; at 92.4 µM (top of the series)
How it was run: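 Luminescent agonist read-out (One-Glo, 30-minute room-temperature incubation) following 18-hour compound treatment at 37 C of the ERR cell line, which had been plated 6 hours before dosing.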
% is scaled to controls: 0 for no effect and ±100 for the full control effect.

O=[N+]([O-])/N=C1\NCCN1Cc1ccc(Cl)nc1
inactive: Potency [1] | Potency [2] | outcome [3] | Potency [4] | Potency [5] | Potency [6] | Potency [7] | Potency [8] | Potency [9] | Potency [10] | Potency [11] | Potency [12] | max response [13] 1.13% and 0.238% | Potency [14] | Potency [15] | Potency [16] | Potency [17] | Potency [18] | Potency [19]

CCCCOCC1CO1 (stereo unspecified)
inactive and 38.9 µM (active): Potency [17]
inactive: Potency [1] | Potency [2] | outcome [3] | Potency [4] | Potency [5] | activity change, positive = activation [20] 0.0042% and -11% | Potency [6] | Potency [7] | Potency [9] | Potency [11] | Potency [12] | max response [13] 4.37% and 7.91% | Potency [16] | Potency [19]
inactive and 19.5 µM (active): Potency [8] | Potency [10]
inactive and 43.6 µM (active): Potency [15] | Potency [18]

Cn1c(-c2ccccc2)cc(-c2ccccc2)[n+]1C
active: Potency [5] 17.2 µM and 21.7 µM | Potency [7] 8.69 µM and 24.5 µM | Potency [13] 9.75 µM and 21.9 µM
inactive: Potency [1] | Potency [2] | outcome [3] | Potency [4] | Potency [6] | Potency [8] | Potency [9] | Potency [10] | Potency [12] | Potency [14] | Potency [15] | Potency [16] | Potency [17] | Potency [18] | Potency [19]

CN(C)c1ccccc1
inactive: Potency [1] | Potency [2] | outcome [3] | Potency [4] | Potency [5] | activity change, positive = activation [20] -1.62% and 6.09% | Potency [6] | Potency [7] | Potency [8] | Potency [9] | Potency [10] | Potency [11] | Potency [12] | max response [13] 0.0564% and 11.3% | Potency [14] | Potency [15] | Potency [16] | Potency [17] | Potency [18] | Potency [19]

CCNc1nc(Cl)nc(NC(C)(C)C#N)n1
inactive: Potency [1] | Potency [2] | outcome [3] | Potency [4] | Potency [6] | Potency [7] | Potency [8] | Potency [9] | Potency [10] | Potency [11] | Potency [12] | max response [13] -8.64% and -8.88% | Potency [14] | Potency [15] | Potency [16] | Potency [17] | Potency [18] | Potency [19]

Cc1ccc([N+](=O)[O-])cc1
inactive: Potency [1] | Potency [2] | outcome [3] | Potency [4] | Potency [6] | Potency [7] | Potency [8] | Potency [9] | Potency [10] | Potency [11] | Potency [12] | max response [13] 7.21% and 12.5% | Potency [14] | Potency [15] | Potency [16] | Potency [17] | Potency [18] | Potency [19]

ClC(Cl)(Cl)Br
inactive: Potency [1] | Potency [2] | outcome [3] | Potency [4] | Potency [6] | Potency [7] | Potency [8] | Potency [9] | Potency [10] | Potency [11] | Potency [12] | Potency [14] | Potency [15] | Potency [16] | Potency [17] | Potency [18] | Potency [19]

COc1ccc(C=O)cc1OC
inactive: Potency [1] | Potency [2] | outcome [3] | Potency [4] | Potency [5] | Potency [6] | Potency [7] | Potency [8] | Potency [9] | Potency [10] | Potency [11] | Potency [12] | max response [13] 1.59% and -6.52% | Potency [14] | Potency [15] | Potency [16] | Potency [17] | Potency [18] | Potency [19]

CS(=O)(=O)NC(=O)c1cc(Oc2ccc(C(F)(F)F)cc2Cl)ccc1[N+](=O)[O-]
inactive: Potency [1] | Potency [2] | outcome [3] | Potency [4] | Potency [6] | Potency [7] | Potency [8] | Potency [9] | Potency [10] | Potency [11] | Potency [12] | Potency [14] | Potency [15] | Potency [16] | Potency [17] | Potency [18] | Potency [19]

O=S(=O)(O)C(F)(F)C(F)(F)C(F)(F)C(F)(F)C(F)(F)C(F)(F)C(F)(F)C(F)(F)F
18.6 µM (active) and inactive: Potency [15] | Potency [17]
active: Potency [1] 33 µM and 49 µM and 12.3 µM
16.5 µM (active) and inactive: Potency [18]
inactive: Potency [2] | outcome [3] | Potency [4] | Potency [5] | Potency [6] | Potency [7] | Potency [8] | Potency [9] | Potency [11] | Potency [12] | max response [13] -24.5% and 0.151% | Potency [16] | Potency [19]

N#Cc1cccnc1
inactive: Potency [1] | Potency [2] | outcome [3] | Potency [4] | Potency [5] | Potency [6] | Potency [7] | Potency [8] | Potency [9] | Potency [10] | Potency [12] | Potency [14] | Potency [15] | Potency [16] | Potency [17] | Potency [18] | Potency [19]

CC(C)CON=O
inactive: Potency [1] | Potency [2] | outcome [3] | Potency [4] | Potency [6] | Potency [7] | Potency [8] | Potency [9] | Potency [11] | Potency [12] | max response [13] 8.89% and 0.247% | Potency [14] | Potency [15] | Potency [16] | Potency [17] | Potency [18] | Potency [19]
